uPA generation = blocks generation of uPA at the cell surface | AID 540303 | 330,000 tested, 0.31% active | Potency, µM (titrated, usually from 38.3 µM), for the others: top-dose activity change, negative = inhibition, hits mostly inhibitors | cell surface uPA generation assay, qHTS; active = well fitted inhibition curve with a large enough effect; inconclusive = small, poorly fitted or top-dose-only effect; inactive = no such curve, though single readings can be large or run the other way; tested in mouse RAW 264.7 cells; note: potency is the fitted concentration of half-maximal effect; % is set by controls: 0 for no effect and ±100 for the full control effect; nearly all actives have a fitted effect of over 55% in size
Six1-Eya2 inh = inhibitors of human Six1/Eya2 interaction; Q15475+O00167; activity change, % (no concentration beside the values); 360,000 tested, 0.56% active; AlphaScreen GST-Six1/His-Eya2 binding, biochemical; stronger effect = lower value; note: % is set by controls: 0 for no effect and ±100 for the full control effect
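GST-Six1 + His-Eya2 (5X stock: 250/500 nM); Tris pH 8.0, 300 mM NaCl, 0.05% BSA, 0.02% Tween 20; GSH donor/Ni acceptor beads; 1 h 37 °C dark; AlphaScreen readout.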
MBNL1-CUG inh = MBNL1-poly(CUG) RNA binding inhibition | Q9NR56 | TR-FRET MBNL1-His/biotin-(CUG)12 binding, 665/545 ratio | Potency, µM (series often up to 57.5 µM), for inactives: at the highest dose activity change, negative = inhibition, usual class: inhibitors | 280,000 tested, 0.036% active | AID 2675; active = well fitted inhibition curve with a large enough effect in the signal ratio, with a control signal flat, not every such curve was filed as active; inconclusive = small, poorly fitted or top-dose-only effect, or effect the other way, or a change in a side signal; inactive = no such curve, though single readings can be large or run the other way; the % refers to the signal ratio; note: potency is the fitted concentration of half-maximal effect; % is set by controls: 0 for no effect and ±100 for the full control effect
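Ratiometric TR-FRET (665 over 545 nm, excitation 340 nm) tracks disruption of MBNL1-His/biotin-(CUG)12 complex after 60 min at room temperature, with compounds at 92 nM to 58 uM final.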
Mito fusion act = inhibitors of mitochondrial division or activators of mitochondrial fusion; 320,000 tested, 0.23% active; S. cerevisiae fusion-defective mutant growth rescue, CellTiterGlo 48 h; AID 485298; Potency, µM (top dose mostly 46.1 µM), for the others: at the top dose growth rescue (activation), hits mostly activators; active = well fitted activation curve with a large enough effect; inconclusive = small, poorly fitted or top-dose-only effect; inactive = no such curve, though single readings can be large or run the other way; note: potency is the fitted concentration of half-maximal effect; % of control where 0% means no effect; nearly all actives have a fitted effect of over 45% in size
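Read-out: ATP-based luminescence (CellTiterGlo, 10 min ambient) reporting growth of fusion-defective ts yeast after 48 hours at 37C on glycerol/ethanol YPEG medium in the presence of compound.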
CtBP-E1A inh = CtBP/E1A binding inhibition. activity change, % (test concentration not listed). 340,000 tested, 0.49% active. AlphaScreen GST-E1A/His-CtBP binding, 1536-well; stronger effect = lower value; note: % is set by controls: 0 for no effect and ±100 for the full control effect
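GST-E1A and His-tagged CtBP (125 nM each as 5X stock) were preincubated with pin-transferred compound for 2 h at 37 °C in the dark, then glutathione donor and nickel acceptor beads were added for 1 h before AlphaScreen reading.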
* hit, by the source's call; [ ] = dose if it differs, or a comment. Only some compounds are listed: those with a hit (about 1.1% of all), similar ones and a draw of the others. Cut-off read from the data, not from the text of the source, unless noted: active = activity change below about -65%; inconclusive = mostly about -30% to -63%; inactive = weaker than that.

CC1Cc2ccccc2N1NC(=O)c1ccc(Cl)c(S(N)(=O)=O)c1 (stereo not given) was read as uPA generation 2%, Six1-Eya2 inh -85*, MBNL1-CUG inh -12%, Mito fusion act -3% and CtBP-E1A inh -12.
O=C(COc1ccccc1C(=O)N/N=C\c1ccc(O)c(O)c1)N/N=C/c1ccc(O)c(O)c1 was read as uPA generation -6%, Six1-Eya2 inh -79*, MBNL1-CUG inh inconclusive, Mito fusion act 1% and CtBP-E1A inh -77*.
`CCc1nc2c(OCCC3CCCCC3)cccn2c1N(C)C(=O)c1ccc(C)cc1` gave Six1-Eya2 inh -13 and CtBP-E1A inh -19.
Screening O=C(CCCN1C(=O)/C(=C\c2cccs2)SC1=S)NNC(=O)c1ccncc1 returned uPA generation 0%, Six1-Eya2 inh 1, MBNL1-CUG inh 4%, Mito fusion act 1% and CtBP-E1A inh -26.
Screening O=C1NC(=S)SC1=Cc1ccc(F)cc1 returned uPA generation inconclusive, Six1-Eya2 inh -17 and CtBP-E1A inh -2.
Screening CCOC(=O)C1=CCN(S(=O)(=O)c2ccccc2Cl)C1c1ccc(C)cc1 (stereo not given) returned Six1-Eya2 inh 5 and CtBP-E1A inh 14.
`CCN1/C(=C2\OC(=S)N(C)C2=O)C=Cc2ccccc21` gave uPA generation -4%, Six1-Eya2 inh -7, MBNL1-CUG inh 9%, Mito fusion act 6% and CtBP-E1A inh -16.
For CC(=O)c1ccc(OC(=O)CCc2nc3ccccc3s2)cc1 the results were uPA generation 5%, Six1-Eya2 inh -12, MBNL1-CUG inh -2%, Mito fusion act inconclusive and CtBP-E1A inh -7.
Screening O=C(CSc1nnc(NC(=O)c2ccccc2F)s1)NCC1CCCO1 (stereo not given) returned uPA generation 6.3µM*, Six1-Eya2 inh 7, MBNL1-CUG inh -3%, Mito fusion act 1% and CtBP-E1A inh 4.
`Cc1c(C)c2c(OCC(=O)N3CCC[C@H]3C(=O)O)cc3c(c2oc1=O)CCC(C)(C)O3` gave uPA generation 9%, Six1-Eya2 inh -85*, MBNL1-CUG inh inconclusive, Mito fusion act 5% and CtBP-E1A inh inconclusive.
`COc1ccc2cc(C(=O)N3CCN(Cc4ccc5c(c4)OCO5)CC3)[nH]c2c1` gave uPA generation -1%, Six1-Eya2 inh 16, MBNL1-CUG inh -3%, Mito fusion act -2% and CtBP-E1A inh -97*.
Screening Cc1cc(C)c2c(c1)-c1c(ssc1=S)C(C)(C)N2C(=O)CSc1nncn1C returned uPA generation -12%, Six1-Eya2 inh -67*, MBNL1-CUG inh inconclusive, Mito fusion act 1% and CtBP-E1A inh -67*.
`Cc1ccc(NS(=O)(=O)c2ccc(C(=O)N3CCN(S(=O)(=O)c4ccccc4)CC3)cc2)cc1` gave uPA generation 7.1µM*, Six1-Eya2 inh 7, Mito fusion act -2% and CtBP-E1A inh 3.
`Nn1cnnc1N/N=C/c1cc(Br)cc(Br)c1O` gave uPA generation -11%, Six1-Eya2 inh -92*, MBNL1-CUG inh 3%, Mito fusion act 0% and CtBP-E1A inh -91*.
Screening CCCOC(=O)c1cccc(NC(=O)c2c(-c3ccccc3Cl)noc2C)c1 returned Mito fusion act 2%.
Screening CN(CC1CCCO1)S(=O)(=O)c1ccc(C(=O)Nc2nc(-c3ccccn3)cs2)cc1 (stereo not given) returned uPA generation 4µM*, Six1-Eya2 inh inconclusive, MBNL1-CUG inh 6%, Mito fusion act -14% and CtBP-E1A inh -92*.
Screening CCOC(=O)CN(C(=O)CSc1nnc2c(n1)[nH]c1ccc(F)cc12)c1ccccc1 returned uPA generation 2%, Six1-Eya2 inh -66*, MBNL1-CUG inh inconclusive, Mito fusion act 6% and CtBP-E1A inh -70*.
CCN1C(=O)[C@H]2[C@@H](c3ccc(-c4ccccc4)cc3)N[C@@](C)(C(=O)OC)[C@H]2C1=O was read as uPA generation 8%, Six1-Eya2 inh -3, Mito fusion act 20% and CtBP-E1A inh 1.
O=C(Nn1cc(C(=O)Nc2ccccc2F)c2ccccc2c1=O)c1cnccn1 was read as uPA generation -8%, Six1-Eya2 inh -78*, MBNL1-CUG inh 2%, Mito fusion act inconclusive and CtBP-E1A inh inconclusive.
For c1ccc(-c2n[nH]c(-c3ccccn3)n2)cc1 the results were uPA generation -5%, Six1-Eya2 inh -91*, MBNL1-CUG inh 0%, Mito fusion act -1% and CtBP-E1A inh -92*.
`CSc1ccc(C2=CC(=O)C[C@H](c3ccc4c(c3)OCO4)C2)cc1` gave uPA generation -4%, Six1-Eya2 inh 1 and Mito fusion act 5%.
Screening O=c1cc(-c2ccccc2F)[nH]c2cc3c(cc12)OCO3 returned Mito fusion act -12%.
`O=C(NNC(=S)Nc1ccc(Cl)c(Cl)c1)c1ccccn1` gave uPA generation inconclusive, Six1-Eya2 inh -90*, MBNL1-CUG inh 42% and Mito fusion act 19%.
`CCOC(=O)c1n[nH]c2ccccc12` gave uPA generation 3%, Six1-Eya2 inh -5, MBNL1-CUG inh 7%, Mito fusion act 1% and CtBP-E1A inh 1.
`c1ccc(CCSc2ncnc3nc[nH]c23)cc1` gave uPA generation inconclusive, Six1-Eya2 inh 4, MBNL1-CUG inh 14%[11.5 µM] and Mito fusion act 18µM*.
Screening Cc1ccc(C(=O)Nc2nc(-c3ccccn3)cs2)cc1S(=O)(=O)N1CCOCC1 returned uPA generation inconclusive, Six1-Eya2 inh -91*, Mito fusion act -2% and CtBP-E1A inh -92*.
For CN1CCN(C(c2ccc(C(F)(F)F)cc2)c2ccc3cccnc3c2O)CC1 (stereo not given) the results were uPA generation -13%, Six1-Eya2 inh inconclusive, MBNL1-CUG inh 7%, Mito fusion act 8% and CtBP-E1A inh -84*.
`O=C(N/N=C/c1cc(Br)cc(Cl)c1O)c1ccc2c(c1)OCO2` gave uPA generation 3%, Six1-Eya2 inh -81* and CtBP-E1A inh -83*.
Screening COc1cccc(Cn2c(C(C)n3c(C)nc4ccccc43)nc3ccccc32)c1 (stereo not given) returned Six1-Eya2 inh 0 and CtBP-E1A inh 3.
For O=C(O)CCCCCNS(=O)(=O)/C=C/c1ccccc1 the results were uPA generation 0%, Six1-Eya2 inh 10, MBNL1-CUG inh -3%, Mito fusion act -3% and CtBP-E1A inh 14.
Cc1ccnc2nc(C(=O)Nc3nc(-c4ccccn4)cs3)nn12 was read as uPA generation -2%, Six1-Eya2 inh -92*, MBNL1-CUG inh 9%, Mito fusion act -1% and CtBP-E1A inh -85*.
`CN(C)c1ccc(/C=C2\CCC/C(=C\c3ccccc3)C2=O)cc1` gave uPA generation inconclusive, Six1-Eya2 inh -12, MBNL1-CUG inh 5%, Mito fusion act -2% and CtBP-E1A inh -10.
For Cn1nnnc1SCc1ccc(C(=O)Nc2nccs2)cc1 the results were uPA generation -14%, Six1-Eya2 inh -70*, MBNL1-CUG inh 0%, Mito fusion act -2% and CtBP-E1A inh -80*.

Screens from PubChem.
